# Screening results deposited in PubChem by National Center for Advancing Translational Sciences (NCATS).
# SNCA expr inhib: Primary qHTS assay for inhibitors of alpha-synuclein gene (SNCA) expression; 140,000 compounds, 0.17% hits; HEK-293 SNCA-luciferase knock-in, luminescence, 24 h; Potency, µM (highest dose often 57.2 µM), for inactives: at the top dose activity change, negative = inhibition, hits mostly inhibitors; AID 1671194, 2021;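 further: potency means the concentration at half of the fitted maximal effect; plate controls were DMSO cells for no effect and cell-free wells for full effect; nearly all actives have a fitted effect of over 45% in size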
# HEK293 viab: GF-AFC viability counterscreen for inhibitors of alpha-synuclein gene (SNCA) expression | 150,000 compounds, 0.12% hits | Potency, µM (top dose mostly 57.1 µM), without a hit: at the highest dose activity change, negative = cytotoxicity, actives largely listed as cytotoxic | AID 1671193, 2021 | HEK-293-SNCA-luc viability, GF-AFC fluorescence, 24 h;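 further: potency means the concentration at half of the fitted maximal effect; 0% = DMSO-treated cells and -100% = medium-only wells without cells; nearly all actives have a fitted effect of over 30% in size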
#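 Cytotoxicity counterscreen: after 24 h compound treatment of genome-edited SNCA-luciferase HEK-293 cells, live-cell protease substrate GF-AFC read by fluorescence after 30 min; activity scaled between DMSO (0%) and medium-only (-100%), curves Hill-fitted.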
# KDM5B inhibitor: Primary screen for KDM5B Histone Demethylases FDH-coupled qHTS; Potency, µM (series often up to 57.7 µM), most hits filed as inhibitors; AID 1347165, 2019; Lysine-specific demethylase 5B (Homo sapiens), Q9UGL1; 220,000 compounds, 2.6% hits; KDM5B demethylase, FDH-coupled NADH fluorescence (FDH is formaldehyde dehydrogenase); further: potency means the concentration at half of the fitted maximal effect; 0% is about no effect; nearly all actives have a fitted effect of over 70% in size
#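 Measured: NADH fluorescence change, 30 min, RT. System: KDM5BΔAP 200 nM final, H3K4me3 peptide, α-KG, Fe(II), ascorbate, NAD⁺ plus FDH, pH 7.5 HEPES. Compounds: titrated, 10 min pre-incubation with enzyme.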
# IP6K1 inh: Primary qHTS assay for small molecule inhibitors of Inositol hexaphosphate kinase 1 (IP6K1); 140,000 compounds, 0.81% hits; IP6K1 kinase, ADP-Glo luminescence, 2 h; active compounds read low; activity change, % (series mostly up to about 58 µM); Inositol hexakisphosphate kinase 1 (Homo sapiens), Q92551; in the data active means activity change below about -25%; further: on the % scale 0 is the no-effect control and ±100 the full control effect
# Target sequence (Q92551 whole entry, looked up): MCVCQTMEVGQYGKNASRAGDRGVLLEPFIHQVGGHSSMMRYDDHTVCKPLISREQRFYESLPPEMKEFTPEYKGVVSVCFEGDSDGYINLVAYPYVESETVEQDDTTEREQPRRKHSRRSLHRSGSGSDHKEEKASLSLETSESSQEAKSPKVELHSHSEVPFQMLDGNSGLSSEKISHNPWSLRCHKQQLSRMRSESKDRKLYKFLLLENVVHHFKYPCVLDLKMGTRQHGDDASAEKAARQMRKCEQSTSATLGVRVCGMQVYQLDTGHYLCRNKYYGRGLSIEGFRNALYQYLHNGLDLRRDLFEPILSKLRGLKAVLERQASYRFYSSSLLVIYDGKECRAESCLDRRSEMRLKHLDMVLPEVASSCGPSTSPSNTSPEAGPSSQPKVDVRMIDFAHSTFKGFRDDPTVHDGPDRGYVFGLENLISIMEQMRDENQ
#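 ADP-Glo luminescence measures ADP made by human IP6K1 during a 2 h RT reaction with ATP/IP6 (mix at 1.3 mM/130 uM); top library doses 57.5 and 19.1 uM final.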
# The depositor's hits bear a star; i = inactive; u = inconclusive; x = no result shown; [ ] = remark or other dose. This is a sample that favours compounds with a hit; in the whole collection about 2.9% have one here. Unless noted, the call rests on the fitted dose curve; in most records, active means well fitted curve in the direction sought with a large enough effect; inconclusive means small, poorly fitted or top-dose-only effect, or another doubt; inactive means no such curve, though single readings can be large; an effect the other way counts as inactive or inconclusive.
SMILES,SNCA expr inhib,HEK293 viab,KDM5B inhibitor,IP6K1 inh
CCC(C)S(=O)(=O)c1oc(-c2cccs2)nc1S(=O)(=O)c1ccccc1 (stereo not drawn),u,2.82µM*,i,-2.4
Cc1nn2c(c1-c1ccnn1C(C)C)N(C(=O)C(C)C)CCC2,8.2%[87.6 µM],1.2%[87.6 µM],i,11.1
CN(C)c1cccc(-c2n[nH]c3c2CC(=O)N(CC2CC2)C3)c1,16.5%[87.6 µM],-4.5%[87.6 µM],20µM*,-4.4
CN(C(=O)c1ccc2c(c1)NC(C)(COCC1CC1)CO2)c1ccccc1 (stereo not drawn),-16.1%[87.6 µM],-2.8%[87.6 µM],i,-11.2
CN1Cc2cccn2CC1CNC(=O)c1cccc(F)c1 (stereo not drawn),-16.6%,3.3%,25.1µM*,16.2
CCN(CC)c1cc(CCC(=O)O)ccn1,6.3%,3.5%,i,-9.3
CCOC(=O)C1(Cc2ccccc2C)CCCNC1 (stereo not drawn),7.4%,0.6%,i,-6.8
O=C(NCc1ccc(F)cc1)c1nc(-c2cc(Cl)cc(Cl)c2)c2ccccn12,-17.6%,-1.1%,i,34.5
Cn1nc(-c2nncn2CC2CC2)c2c1CCN(C(=O)c1n[nH]c3ccccc13)C2,4.1%,-20.7%,20µM*,-6.8
Cc1ccccc1NC(=O)CSc1nc2ccccc2nc1C,x,x,i,x
Cc1ccccc1-c1cc(C(=O)O)c2ccc(C)c(C)c2n1,x,x,i,x
COC(=O)c1sc(NC(=O)COc2c(C)cc(C)cc2C)nc1C,x,x,i,x
Cc1ccc(CNC(=O)NCC2Cn3cccc3CN2C)cc1 (stereo not drawn),-17.9%,3.3%,u,-11.5
COc1ccc(CCNC(=O)c2ccc(-c3ccc(OC)nn3)cc2Cl)cc1,x,x,x,-11.3
O=C(O)C1(Cc2ccccc2F)CCCN(c2ncnc3sccc23)C1 (stereo not drawn),8.5%,3.2%,i,-8.8
O=C1CCSc2ccc(C(=O)NO)cc2N1,x,x,i,x
NCC1Cn2cccc2CN1Cc1ccccc1 (stereo not drawn),21.9%,-0.5%,15.8µM*,-3.9
N#Cc1ccc(CN2CCCCCCNC(=O)[C@@H]3C[C@@H](C(=O)NCCc4cnc[nH]4)C[C@@H]32)cc1,-9.8%,0.4%,20µM*,-0.2
CN(CC(=O)N1CCc2c(c(-c3nncn3CC3CC3)nn2C)C1)S(=O)(=O)c1cnc[nH]1,-22.4%,-4.4%,22.4µM*,-16.3
COc1ccc(-c2cnc(NC(=O)Cc3ccc(F)cc3)c3c2CCO3)cn1,48.0%[87.6 µM],6.4%[87.6 µM],u,-6.5
CC(=O)N1CCC(N2CCC[C@H]2c2nc(-c3ccnc(N4CCC(C(N)=O)CC4)c3)no2)CC1,3.2%,3.8%,22.4µM*,13.4
Cc1cc(C)c(CNC(=O)c2nc(-c3ccccc3)cc3c2ccn3C(C)C)c(=O)[nH]1,-17.1%[87.6 µM],-25.4%[87.6 µM],i,44.7
COc1cc2c(cc1CN1CCN(c3ccc(C#N)cc3)C(=O)C1)CCC2,-8.8%,-10.5%,31.6µM*,0.0
O=C(NCCCN1CCCCC1)c1cccnc1N1CC2CC(C1)[C@H]1CCCC(=O)N1C2 (stereo partly drawn),-26.1%,-0.7%,28.2µM*,5.8
COCCCNc1nc2c([S+](=O)([O-])c3ccc(OC)cc3)nnn2c2ccccc12,33.9%,3.5%,31.6µM*,15.1
SMILES,SNCA expr inhib,HEK293 viab,KDM5B inhibitor,IP6K1 inh
CN(C)C[C@@H]1CN(C2CCOCC2)C[C@H]1NC(=O)c1cc2ccccc2[nH]1,0.5%,-9.0%,28.2µM*,22.5
N#CC1=C(N)OC2=C(C(=O)CC(c3ccccc3Cl)C2)C1c1ccc(Cl)cc1 (stereo not drawn),x,x,i,x
CN(C)c1cccc(C(=O)Nc2ncc(-c3cnn(C)c3)c3c2OCC3)c1,2.5%[87.6 µM],-5.0%[87.6 µM],i,-5.2
Cc1ncc(C(=O)NCc2ccc3[nH]c(-c4ccccc4F)c(C)c3c2)c(C)n1,3.8%,-11.8%,20µM*,-4.1
COCCNc1ncc(-c2ccc(OC)cc2)c2c1OCC2,94.8%[87.6 µM],-11.8%[87.6 µM],35.5µM*,-11.0
O=C(c1ccnc2[nH]ccc12)N1CCOCC1,25.6%[87.6 µM],-2.2%[87.6 µM],126µM*,17.4
CCOc1cccc2c1OC[C@@H]1CN(C)C(=O)CCN(C(C)=O)[C@H]21,x,x,x,-4.4
CC(=O)Nc1ccc(NC(=O)C2c3ccccc3C(=O)N(C3CCCC3)C23CCCC3)cc1 (stereo not drawn),1.5%,-2.7%,u,8.5
CC(=O)Nc1ccc(NC(=O)c2cc3n(n2)CC(c2ccc(Cl)cc2)OC3)cc1 (stereo not drawn),-35.2%,-6.9%,u,-0.4
CN1[C@@H](CCC(=O)NCc2ccco2)CNC(=O)[C@@H]2[C@H]1CCN2Cc1ccccc1,-6.9%[87.6 µM],6.5%[87.6 µM],i,-2.8
CCCn1cc(-c2ccncc2)cc1C(=O)NCc1cccc(F)c1,3.6%,4.7%,25.1µM*,0.5
COc1nccnc1NC1CCN(C(=O)Cc2ccccc2F)CC1,-22.0%,-13.1%,35.5µM*,-3.2
CC[n+]1c(/C=C/C=C2/N(C)c3ccccc3C2(C)C)sc2ccccc21,u,10µM*,x,x
COc1ccc(OCC(=O)Nc2ncc(-c3ccc(OC)nc3)c3c2OCC3)cc1,-3.8%[87.6 µM],-9.0%[87.6 µM],i,-11.3
O=C(Nc1cccnc1)[C@@H]1CCCN1c1ccnc2ccnn12,x,x,x,-14.8
O=C(Nc1cccc(Br)c1)C1C2C3CCC(C3)C12 (stereo not drawn),x,x,i,x
CC1=C[C@@H](CNCc2ccccc2)[C@H](C(C)C)C[C@H]1Cc1nc2c(C)cccc2[nH]1,u,35.5µM*,i,-8.6
COc1ccc2c(c1)cc(C(=O)NCc1ccc(C)cc1)n2C,x,x,i,x
CC1(COc2cccnc2)COc2ccc(C(=O)NCCc3ccccc3)cc2N1 (stereo not drawn),11.6%[87.6 µM],-21.8%[87.6 µM],35.5µM*,17.0
CN(C)c1cccc(-c2cnc(Nc3cncnc3)c3c2CCO3)c1,42.9%[87.6 µM],-9.4%[87.6 µM],i,-18.1
CCC(CC)C(=O)NC[C@H]1O[C@@H](CC(=O)N2CCN(c3ccccn3)CC2)[C@H](O)[C@@H]1O,5.9%[87.6 µM],4.3%[87.6 µM],31.6µM*,2.5
CCNC(=O)c1ccccc1OCc1ccc(F)cc1,x,x,i,x
O=C(CCc1nc2ccccc2s1)NCC1Cn2cccc2CN1Cc1ccccc1 (stereo not drawn),-8.3%,6.1%,25.1µM*,-4.8
O=C(CCc1ccc(O)cc1)NNC(=S)NCCc1ccccc1,x,x,i,x
COc1ccc(Cl)cc1-c1ccc2c(c1)C(=O)N1CCN(C(=O)c3ccccc3)C[C@@H]1C(=O)N2,u,-11.0%,22.4µM*,-3.7
SMILES,SNCA expr inhib,HEK293 viab,KDM5B inhibitor,IP6K1 inh
COCCCNC(=O)c1ccc2nc(-c3cccnc3Cl)oc2c1,1.4%[87.6 µM],1.6%[87.6 µM],x,-0.9
O=C(COC(=O)c1ccc(-c2ccc([N+](=O)[O-])cc2)o1)Nc1ccc(Cl)cc1C(F)(F)F,x,x,i,x
COc1ccc(C(=O)Nc2ccc(-c3noc([C@@H]4CCCN4Cc4ccncc4)n3)cn2)cc1,3.1%,-21.3%,u,-11.2
CCOc1ccc(-c2ccnc(-c3ncccn3)n2)cc1C(=O)O,-5.8%,u,i,0.0
Oc1ccccc1-c1cc(C2=CCOCC2)c2cncn2c1,2.1%[87.6 µM],1.9%[87.6 µM],31.6µM*,-12.9
COc1ccc(NC(=O)NCC2Cn3cccc3CN2Cc2ccccc2)cc1 (stereo not drawn),3.0%,-7.1%,x,-20.6
CN1Cc2cccn2CC1CNC(=O)c1cccn1C (stereo not drawn),0.2%,-0.8%,u,-10.1
